Screening results (PubChem BioAssay)
USP17 inh: human USP17-like deubiquitinase inhibition; A8MUK1; purified USP17, Ub-rhodamine cleavage fluorescence, 3 h; inhibition, % at 50 µM; 6.5% of 47,000 active; AID 1645855
Target sequence (A8MUK1 whole entry, looked up): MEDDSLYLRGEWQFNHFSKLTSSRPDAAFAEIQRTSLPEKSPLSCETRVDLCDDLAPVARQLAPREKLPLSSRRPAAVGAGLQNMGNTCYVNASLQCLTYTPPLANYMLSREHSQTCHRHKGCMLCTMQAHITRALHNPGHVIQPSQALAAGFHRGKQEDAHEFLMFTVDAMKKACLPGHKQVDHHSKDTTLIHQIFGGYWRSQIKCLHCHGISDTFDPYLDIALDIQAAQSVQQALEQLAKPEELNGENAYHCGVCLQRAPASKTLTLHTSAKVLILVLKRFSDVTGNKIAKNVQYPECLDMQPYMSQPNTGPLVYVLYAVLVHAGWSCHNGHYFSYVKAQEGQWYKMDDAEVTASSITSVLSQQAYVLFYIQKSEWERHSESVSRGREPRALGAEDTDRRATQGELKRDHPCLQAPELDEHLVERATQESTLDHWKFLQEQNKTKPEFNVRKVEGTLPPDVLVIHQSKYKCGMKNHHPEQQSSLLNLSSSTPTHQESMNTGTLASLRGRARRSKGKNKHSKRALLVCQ
USP30 block: inhibitors of human USP30 deubiquitinase. purified USP30, Ub-rhodamine cleavage fluorescence. inhibition, % at 25 µM. 5.3% of 47,000 active. AID 1645860
* marks the source's active call; other numbers are inactive results; i = inactive; x = not tested or not shown. This is a sample that favours compounds with a hit; in the whole collection about 9.6% have one here. Rule as the data show it: active = inhibition above about 30%; inactive = the rest.

SMILES	USP17 inh	USP30 block
Cc1cccc(CN2CCC3(CCc4ccccc4C(=O)N3)C2)n1 (stereo not given)	0	-1
COCC1OC(=O)c2coc3c2[C@@]1(C)C1=C(C3=O)C2CCC(=O)[C@@]2(C)C[C@H]1OC(C)=O (stereo not given in full)	-167	i
CN=C(N)NCCC/C=C/CCC[C@H](C)C[C@H](C)C1OC(=O)C(C)C(O)/C=C/C(C)C(O)CC(O)C(C)C(O)CCC(C)C(O)CC2(O)OC(CC(OC(=O)CC(=O)O)CC(O)CC(O)C(C)C(O)/C=C/C=C/C1C)CC(O)C2O (stereo not given in full)	32*	11
Cn1c(=O)[nH]c2nncnc2c1=O	73*	-15
CC1=C(C)C(=O)O[C@@H]([C@](C)(O)[C@]2(O)CC[C@@]3(O)[C@@H]4CC=C5[C@@H](O)C=CC(=O)[C@]5(C)[C@H]4CC[C@]23C)C1	8	28
N#Cc1ccc(NC(=O)COc2cccc3ccccc23)cc1Cl	-3	-31
O=C(c1ccccc1F)c1cc(Cl)ccc1NC(=O)C1CCCO1 (stereo not given)	18	18
COC12c3c(C)cc(O)c4c(=O)occ(c34)C(=O)C1C13COC(=O)c4c(O)cc(C)c(c41)C(=O)C2C3OC(C)=O (stereo not given)	-217	i
COc1ccc(C2(CCNCc3ccc(Cl)cc3)CCOC(C)(C)C2)cc1 (stereo not given)	3	34*
COC(=O)C(O)(c1ccccc1)C1C(=O)N(C)c2ccccc21 (stereo not given)	-3	1
COc1ccc2c3c([nH]c2c1)C(C=C(C)C)N1C(=O)C2CCCN2C(=O)C1(O)C3O (stereo not given)	8	7
CON1C(=O)C2NC(=O)C13Oc1cc(O)c(Cl)cc1C3SS2 (stereo not given)	-18	28
CC(C)=CCOC(C)(C)[C@H]1OC2CC[C@@]3(C)C(CCC4Cc5c([nH]c6ccccc56)[C@@]43C)C23OC3[C@@H]1O (stereo not given in full)	87*	84*
CC(C)(C)c1ccc(OCC(=O)N2CCN(Cc3ccncc3)CC2)cc1	x	-22
O=C1CSC(c2ccc(Cl)cc2)c2c(-c3ccccc3)nn(-c3ccccc3)c2N1 (stereo not given)	5	32*
COc1cc(C2SCC(=O)Nc3c2c(-c2ccccc2)nn3-c2ccccc2)cc(OC)c1OC (stereo not given)	7	-1
